Screen size: about 50,000 compounds; about 800 (1.6%) showed an effect of 50% or more. What follows is part of a selection rich in strong results, with near analogues and random picks from the rest.
What follows are compounds tested against Bcl-2-like protein 10 (Homo sapiens) (UniProt Q9HD36) (assay: Phenotype converters, Bcl-B/TR3 peptide binding displacement, primary biochemical FP (AID 1240;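 also: 0% = Bcl-B with tracer peptide and DMSO and 100% = tracer peptide lacking Bcl-B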)). Conditions: GST-Bcl-B / FITC-TR3 peptide fluorescence polarization; stronger effect = higher value; compound at 3.75 mg/L.
Bcl-2-like protein 10 (Homo sapiens), sequence (Q9HD36 whole entry, looked up): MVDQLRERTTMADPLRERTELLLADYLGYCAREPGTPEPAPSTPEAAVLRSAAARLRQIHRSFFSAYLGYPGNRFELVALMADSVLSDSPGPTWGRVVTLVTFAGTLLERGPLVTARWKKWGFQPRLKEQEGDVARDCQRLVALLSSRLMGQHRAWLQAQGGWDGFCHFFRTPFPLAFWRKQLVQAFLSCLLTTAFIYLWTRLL

SMILES | displacement [%]
COc1ccc(/C=C2\C=C(c3ccc(Br)cc3)OC2=O)cc1[N+](=O)[O-] | 70
COc1ccc([N+](=O)[O-])cc1-c1ccc(/C=C2\C(=O)NC(=O)N(c3ccc(Cl)cc3)C2=O)o1 | 25.1
O=C(CNc1ccc2ccccc2c1)N/N=C/c1ccc(Br)c([N+](=O)[O-])c1 | -4.4
O=C(NC1CCN(Cc2ccccc2)CC1)c1ccc(F)cc1 | 2.6
COc1ccc(/C=C2\SC(N3CCCCCC3)=NC2=O)cc1OC | -1.9
CCOC(=O)c1cccc(NC(=O)COc2ccc([N+](=O)[O-])cc2)c1 | 8.1
O=C(Nc1ccc(NC(=O)c2cccc(Br)c2)cc1)c1ccccc1 | 0
COc1cc(/C=c2/sc3nc4ccccc4n3c2=O)cc(I)c1OCc1ccccc1 | 74.2
O=C(COc1ccccc1F)Nc1nc(-c2cccs2)c(NC(=O)c2ccccc2)s1 | 14.6
O=[N+]([O-])/C=C/c1ccc(-c2ccc(Cl)cc2)o1 | 14.7
O=C1C(=O)N(c2nncs2)C(c2ccc(Cl)cc2)/C1=C(\O)c1ccc(F)cc1 (stereo unspecified) | 20.8
CCN(CC)CCSc1nc(O)c(C2CCCCC2)c(=O)[nH]1 | -6.4
O=C(NCCN1CCCC1=O)Nc1ccccc1 | 10.9
CCOC(=O)C1=C(C)N=c2s/c(=C\c3ccc(OC)c(O)c3)c(=O)n2C1c1ccc(Cl)cc1 (stereo unspecified) | -5.3
CC(=O)NC1=NC(=O)/C(=C\c2ccccc2C)S1 | -6.5
CCOc1ccc(C(=O)Nc2cccc3nsnc23)cc1[N+](=O)[O-] | 10.7
COc1ccc(N(CC(=O)Nc2cccc(Br)c2)S(=O)(=O)c2ccc(C)cc2)c(OC)c1 | -1.5
NNC(=O)CSc1nc2ccccc2n1Cc1ccccc1 | -9.6
COC(=O)C1=C(C)N(c2ccc(C)c(C)c2)/C(=C\c2ccc(OCC(=O)Nc3ccccc3OC)cc2)C1=O | 68
CC(=O)N1N=C2CC(C)(C)OCC2C1c1ccccc1 (stereo unspecified) | 12
COc1ccc(OCC(O)Cn2c(C)nc3ccccc32)cc1 (stereo unspecified) | -22.4
Nc1nnc(SCC(=O)N2c3ccccc3Sc3ccccc32)s1 | -2

SMILES | displacement [%]
Cc1oc2cc(OCC(=O)OCc3ccccc3)ccc2c(=O)c1-c1nc2ccccc2s1 | 11.3
CC(=O)Oc1cccc(/C=C2\C=C(c3ccc(C)cc3)OC2=O)c1 | 7
COc1cc(OC)c(C(=O)N2CC(=O)Nc3ccccc32)c(OC)c1 | 4.9
COc1cc(/C=C2/SC(=S)N(C)C2=O)cc(Br)c1OCCOc1ccccc1C | -2
CC(=O)N/C(=C\c1ccccc1)C(=O)NC(CC(C)C)C(=O)O (stereo unspecified) | -2.1
CC(=O)N(CCC1(Cc2ccccc2)CCOC(C)(C)C1)Cc1ccccc1 (stereo unspecified) | 7.8
CCOc1ccccc1NC1=CC(=O)CC(c2ccccc2)C1 (stereo unspecified) | -8.1
Cc1cc(/C=C2\C(=O)NC(=O)N(c3cccc(F)c3)C2=O)c(C)n1-c1cccc([N+](=O)[O-])c1 | 12.3
CNC(=O)c1cc2cc(OC)ccc2n1CCN(C)C | -11.4
CCC(=O)Nc1nc(C23CC4CC(CC(C4)C2)C3)c(C)s1 | -2.7
COc1cccc(/C=C2\N=C(c3cccs3)OC2=O)c1OC | 59.5
CCOc1ccccc1/C=C/C(=O)c1cccs1 | -11.9
CCOc1cccc(=[O+]CC)c2c(C)oc(C)c12 | 154
CCSc1sc(CC)cc1C(=O)O | 15.4
Cc1cc(NC(=O)c2cc(-c3ccccc3)nc3ccccc23)no1 | 3.8
Cc1oc2ccc(OC(C)C(=O)O)cc2c1C(=O)O (stereo unspecified) | 14.7
COC(=O)c1c(NC(=O)Nc2ccc(Cl)c(Cl)c2)sc2c1CCC2 | 11.8
COc1ccc(-c2cc(C(F)(F)F)n3ncc(C(=O)N4CCOCC4)c3n2)cc1OC | 5.2
CCOC(=O)c1c(NC(=O)CC2Nc3ccccc3NC2=O)sc2c1CCCC2 (stereo unspecified) | 130
C=CCN1C(=O)/C(=C\c2cn(Cc3ccc([N+](=O)[O-])cc3)c3ccccc23)C(=O)NC1=S | 87.4
O=C1NC(=Nc2ccc(Br)cc2)S/C1=C\c1ccc(O)cc1 | 10
O=C(CCCN1C(=O)/C(=C\c2cccs2)SC1=S)Nc1cccnc1 | -0.9

SMILES | displacement [%]
O=C(Oc1cccc(/C=C2/SC(=S)N(c3ccccc3)C2=O)c1)c1ccco1 | -17.2
O=[N+]([O-])c1ccc(-n2ncnc2-c2ccc(F)cc2)cc1 | 10.5
NS(=O)(=O)c1cccc(NC(=O)c2cccs2)c1 | 1.4
CCN(CC)c1ccc(/C=C2/C(=O)NN(c3ccc(C)cc3)C2=O)c(O)c1 | 23.1
O=c1/c(=C/c2ccc([N+](=O)[O-])cc2)sc2nc3ccccc3n12 | 86.7
O=Cc1cccc(OCc2ccccc2F)c1 | -0.4
Cc1ccc(N2C(=O)NC(=O)/C(=C\c3ccc(N4CCCCC4)o3)C2=O)cc1 | -139
COc1ccc2c(c1)OCC/C2=N\OC(=O)c1ccccc1OC | -7.8
N/C(=N/N=C/c1ccc2c(c1)OCO2)c1ccccn1 | -7.7
Cc1ccc(CN2CCN(N=Cc3c(O)ccc4ccccc34)CC2)c(C)c1 | 0.3
CCOc1ccccc1C(=O)NCCc1nc2ccccc2[nH]1 | 4.7
CCC1=NN2C(=N)/C(=C/c3ccc(-c4ccc([N+](=O)[O-])cc4Cl)o3)C(=O)N=C2S1 | 15.1
O=C(/C=C/c1ccc(-c2ccccc2[N+](=O)[O-])o1)Nc1cccnc1 | 73.1
COc1ccc(-n2cnc3cc(Nc4nnc(C)c5ccccc45)ccc32)cc1 | 0.8
CCC(C)NC(=O)CN(c1ccccc1)S(=O)(=O)c1ccccc1[N+](=O)[O-] (stereo unspecified) | -8
Cc1ccc(S(=O)(=O)Nc2ccccc2C(O)C[N+](=O)[O-])cc1 (stereo unspecified) | -4.2
COc1ccc(-c2ccc(/C=C/C(=O)c3ccc(C)cc3)o2)cc1 | 91.1
COc1cccc(C(=O)Nc2ccc3oc(-c4ccc(F)cc4Cl)nc3c2)c1 | 17.1
CC1=C(C(=O)OC(C)C)C(c2ccc(F)cc2)C(C(=O)OC(C)C)=C(C)N1 | 54.7
CCNC(=O)C(=O)Nc1ccc(OCC)cc1 | 7.5
COc1ccc(/C=C2/C(=N)N3N=C(C(C)C)SC3=NC2=O)cc1OC | 133
Cc1ccc2nc(/C(C#N)=C\c3cc(Br)ccc3OC(C)C)[nH]c2c1 | 13.1

SMILES | displacement [%]
CCOC(=O)C1=C(C)NC2=C(C(=O)CC(C)(C)C2)C1c1ccc(OC(F)F)cc1 (stereo unspecified) | -0.2
CCOn1c(=O)c(-c2ccccc2)[n+]([O-])c2ccccc21 | 18.9
Cc1cc(N2C(=O)NC(=O)/C(=C\c3cn(C)c4ccccc34)C2=O)ccc1Br | 126
CCOC(=O)C1=C(C)N=c2s/c(=C\c3ccc(OC)c(OC)c3OC)c(=O)n2C1c1ccccc1 (stereo unspecified) | 210
CCN1C(=O)c2cccc3c(NC(=O)c4cccs4)ccc1c23 | -29.9
CN(C)c1ccc(NS(=O)(=O)c2ccccc2[N+](=O)[O-])cc1 | 9.8
Cc1cc(N[C@@H]2O[C@@H](C)[C@H](O)[C@@H](O)[C@H]2O)c([N+](=O)[O-])cc1C | 6.5
CCCCNC(=O)/C(=C/c1ccc(C)o1)NC(=O)c1ccccc1 | 13.1
CCOc1cc(-c2ccc(OC)cc2)[o+]c2c1ccc1ccccc12 | 6.2
C/C(=N\NC(=O)c1ccccn1)c1ccc(F)cc1 | -18.6
Cc1cc(N2C(=O)NC(=O)/C(=C\c3ccc(N4CCOCC4)o3)C2=O)ccc1Br | -33.9
COc1ccc(/C=c2\sc3nnc(-c4ccc(C)cc4)n3c2=O)c(OC)c1 | 73.8
C=CCN1C(=O)/C(=C\c2ccco2)C(C(=O)OC)=C1C | 65.4
Cc1cc(Nc2ccccc2)nn1C(=O)c1ccc(Cl)cc1 | -10.9
CCOC(=O)C1=C(C)N=C2SCCN2C1c1ccccc1 (stereo unspecified) | -10.4
CC(=O)C1=C(O)C(=O)N(CCN2CCNCC2)C1c1cccc(F)c1 (stereo unspecified) | -17.2
CCOC(=O)c1c(-c2ccc(OC)cc2)csc1NC(=O)c1cccc([N+](=O)[O-])c1 | 12.6
Cc1ccc(/C=C2\SC(=S)N(c3ccc(F)cc3)C2=O)o1 | 101
C=CCN1C(=O)/C(=C\c2ccc(-c3ccc(F)c(Cl)c3)o2)SC1=S | 39.4
COc1cc(/C=c2\sc3nc4ccccc4n3c2=O)cc(I)c1OCCOc1cccc(C)c1 | 10.9
Cc1ccc(NC(=O)c2cccc(C(=O)Nc3ccc(C)c(C)c3)c2)cc1C | -0.1
CCn1cc(/C=C2\C(=O)NC(=O)N(c3ccc(Cl)cc3)C2=O)c2ccccc21 | -18.6

SMILES | displacement [%]
O=C1c2ccccc2C(=O)N1c1ncc(Cc2cccc(C(F)(F)F)c2)s1 | -5.8
COc1cccc(CN2CCN(C(=O)c3cccc(Cl)c3)CC2)c1 | 3.6
O=C1N=c2ccc(Cl)cc2=C1c1sc(NS(=O)(=O)Cc2ccccc2)nc1O | -7.2
CCOc1cc(/C=C2\SC(=S)N(CCOC)C2=O)ccc1O | 89.2
Cc1ccc(-c2csc(NC(=O)c3ccc(S(=O)(=O)N4CCCCCC4)cc3)n2)cc1 | -19
C=CCn1c(C)c(/C=C(/C#N)C(=O)Nc2ccc(OC)cc2)c2ccccc21 | -6.6
Cc1cc(C=C2C(=O)c3ccccc3C2=O)c(C)n1-c1ccc(Cl)cc1 | 100
O=C1S/C(=C\c2ccc(Br)o2)C(=O)N1c1ccc(Cl)c(Cl)c1 | -3.9
C(#Cc1ccccc1)CN1CCOCC1 | 2.4
C=CCn1c(C)nc2c(cnn2-c2ccccc2)c1=O | -0.7
O=C(O)c1ccc(-c2ccc(C=C3C(=O)c4ccccc4C3=O)o2)cc1Cl | 25.2
CCC1=NN2C(=N)/C(=C/c3ccc(-c4cccc(C(=O)O)c4)o3)C(=O)N=C2S1 | 1.4
COc1ccc(N2C(=O)Cn3c2nc2c3c(=O)n(C)c(=O)n2C)cc1 | 61.6
O=C(Nc1ccc(Nc2ccccc2)cc1)c1ccc(Cl)cc1Cl | -13.5
O=C(O)CCCCCN1C(=O)C(O)=C(C(=O)/C=C/c2ccccc2)C1c1ccccc1 (stereo unspecified) | 4.7
COC(=O)C1=C(C)N(C)C(=O)/C1=C\c1ccc2c(c1)OCO2 | -0.7
COc1cccc(C2C(C(=O)Nc3ccccc3)=C(C)N=c3s/c(=C\c4ccncc4)c(=O)n32)c1 (stereo unspecified) | 9.6
CCc1cc(C)cc(OCCOc2ccccc2/C=C2/SC(=S)N(C)C2=O)c1 | 2.3

From PubChem BioAssay AID1240 (Sanford-Burnham Center for Chemical Genomics, 2008)
